# Screens deposited in PubChem BioAssay by several laboratories.
# An excerpt weighted towards active compounds, which were near 6.6% of everything screened.
# Bead autofluor = flagged as autofluorescent in microsphere protease counterscreen; fluorescence intensity (test concentration not listed); compound autofluorescence counterscreen, microsphere flow cytometry; active compounds read high; 360,000 tested, 3.1% active; in the data active = fluorescence intensity above about 16000; inconclusive = no clear call, values can overlap the other calls
# BoNT A protease = BoNT A light chain protease inhibition; multiplex microsphere protease substrate cleavage, flow cytometry; inhibition, % at 10 µM; 360,000 tested, 0.17% active; also: plate controls were buffer without enzyme for full effect and enzyme alone for no effect
# Anthrax LF prot = inhibitors of Bacillus anthracis lethal factor protease. multiplex microsphere protease cleavage assay, LF. inhibition, % at 10 µM. 360,000 tested, 0.12% active. AID 588501; also: plate controls were buffer without enzyme for full effect and enzyme alone for no effect
# BoNT F protease = blocks Botulinum neurotoxin F light chain protease; AID 588497; inhibition, % at 10 µM; 360,000 tested, 0.22% active; Multiplex microsphere protease cleavage assay, flow cytometry; in the data active = inhibition above about 35%, passing the limit was not always enough; inconclusive = no clear call, values can overlap the other calls; also: plate controls were buffer without enzyme for full effect and enzyme alone for no effect
# FBA Mtb inh = inhibitors of M. tuberculosis fructose-bisphosphate aldolase | P9WQA3 | purified M. tuberculosis FBA, fluorescence read-out | inhibition, % at 1 µM | 360,000 tested, 2.3% active | AID 588726; in the data active = inhibition above about 27%;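 also: 0% = vehicle and 100% = reference inhibitor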
# GDH-TPI counter = GDH-TPI coupled enzyme inhibition counter-screen | 360,000 tested, 1.2% active | GDH-TPI coupled enzyme counterscreen, NADH absorbance | AID 588335 | inhibition, % at 4.8 µM; in the data active = inhibition above about 30%;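 also: 0% = DMSO wells and 100% = wells lacking the enzyme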
# Starred values were filed as active, the others as inactive; ? = inconclusive; . = no result given; + = active, no number. Rule as the data show it, unless noted: active = inhibition above about 30%; inconclusive = no clear call, values can overlap the other calls; inactive = below that.
SMILES,Bead autofluor,BoNT A protease,Anthrax LF prot,BoNT F protease,FBA Mtb inh,GDH-TPI counter
COC(=O)CSc1nnc2n(C3CCCCC3)c(=O)c3c4c(sc3n12)CCCC4,8015,-0.1,0.8,-0.5,-0.4,0.0
N=c1c(C(=O)NCC2CCCO2)cc2c(=O)n3ccccc3nc2n1Cc1ccccc1Cl (configuration not stated),6317,0.5,3.4,0.9,166.4*,5.6
CC(C)CCN(C(=O)Nc1ccccc1)C(C)c1cccs1 (configuration not stated),20892*,-1.2,-3.1,-5.2,-2.7,0.7
S=C(NCc1ccccc1)NNc1ccccc1,8951,0.2,-1.4,0.9,-7.8,-4.5
OCCN1CCN(c2ncnc3c2sc2nc(N4CCOCC4)c4c(c23)CCC4)CC1,8978,3.4,10.0,7.4,20.0,43.8*
CCOC(=O)c1ccc(-c2ccc(C=O)o2)cc1,3801,?,-0.3,?,16.5,21.5
Cc1cc(NS(=O)(=O)c2ccc(NC(=O)c3ccco3)cc2)nc(C)n1,21969*,-3.8,-1.0,-8.6,-0.6,6.1
CCc1ccc(CN(C)CCc2ccccn2)cc1,16273*,?,-4.3,-0.7,2.3,8.1
CC(=O)Nc1ccc(NC(=O)C(C)Sc2nnc(-c3cccs3)o2)cc1 (configuration not stated),4846,-0.2,0.3,-3.7,-2.1,14.8
CCc1ccccc1N(CC(=O)NCc1ccc(OC)cc1)C(=O)CCC(=O)Nc1ccccn1,5288,-2.1,4.5,-3.0,-1.3,-3.0
CCOc1ccc(/C=C/c2nc(C#N)c(NCCCN(C)C)o2)cc1,3570,-0.2,-5.8,4.0,16.5,35.7*
COCCNC(=O)C1CCCN(C(=O)c2cc(-c3ccccc3)cs2)CC1 (configuration not stated),3752,-0.5,-5.4,-8.7,-0.1,10.2
CCOC(=O)c1c(C)nc2c(c1-c1cc(OC)c(OC)c(OC)c1)C(=O)c1ccccc1-2,19026*,?,-0.6,5.0,-1.7,3.0
Cc1cc(C)nc(NS(=O)(=O)c2ccc(NC(=O)c3ccc(O)cc3O)cc2)n1,3577,2.2,0.8,0.6,26.6,13.1
CCN1C(=O)N[C@@H](c2cccc(C(F)(F)F)c2)[C@@H](C(=O)OC)[C@H]1C,3623,-0.1,-1.7,5.0,-1.0,2.8
COc1ccccc1CNS(=O)(=O)c1c(C)nc2scc(C)n2c1=O,7185,-2.7,-1.1,-8.2,19.1,9.8
CCNc1nc(N)c(C(=C(C#N)C#N)c2ccccc2)s1,4609,-0.6,-0.2,9.0,166.6*,23.4
COc1ccc(N2CCN(C(=O)CSc3ncnc4scc(-c5ccc(C)cc5)c34)CC2)cc1,?,17.6,-20.6,7.7,-3.1,7.7
N#Cc1cnn(Cc2ccccc2)c1/N=C/N1CCOCC1,4195,-0.3,1.6,-5.4,-7.7,-11.5
Cn1cc(Br)c(C(=O)NC2C3CC4CC(C3)CC2C4)n1 (configuration not stated),20443*,?,-0.7,-3.2,-0.4,5.3
Cc1noc(C)c1COc1cccc(C(=O)OC(C)C(=O)Nc2ccc3c(c2)OCO3)c1 (configuration not stated),19670*,3.8,-0.1,-0.3,0.8,-1.4
O=c1c(O)c(-c2cccs2)oc2ccc(Cl)cc12,9623,34.8*,32.3*,15.9,-10.8,4.7
COc1ccc(-c2nn(C)c3sc(C(=O)NCc4ccco4)cc23)cc1OC,4448,-0.1,1.5,-9.9,-0.7,8.8
O=S(=O)(c1ccc(N2CCOCC2)c(Cl)c1)N1CCOCC1,4115,-6.6,-0.3,-31.4,1.9,-1.5
O=C(N/N=C/c1ccc(N2CCOCC2)s1)c1ccc(NS(=O)(=O)c2cccs2)cc1,4210,-1.1,-3.4,-2.0,0.0,45.5*
SMILES,Bead autofluor,BoNT A protease,Anthrax LF prot,BoNT F protease,FBA Mtb inh,GDH-TPI counter
Cc1ccc(/C=N/NC(=O)c2cccc3ccccc23)o1,3651,-1.3,15.8,-9.1,-1.1,11.9
O=c1[nH]c(NCCO)nc2c1C1(CCCC1)Cc1ccccc1-2,3943,-0.5,-2.9,-6.5,112.5*,8.9
CCCCOCCCn1c(-c2ccco2)nc2nc3ccccc3nc21,3165,4.2,5.2,-7.8,+,28.9
CCCCN(C)C(=O)c1cc2c(s1)-c1ccccc1S(=O)(=O)C2,3648,-1.4,-10.3,-1.3,5.9,12.1
CCCCn1c(-c2cccs2)nc2oc3ccccc3c(=O)c2c1=O,3770,?,4.7,?,-1.2,2.4
O=C(CCNS(=O)(=O)c1ccc(Br)cc1)NCc1ccc2c(c1)OCO2,24584*,-2.1,-0.6,-2.7,2.7,-1.2
CCc1ccc(-n2c(=S)sc3c(=O)[nH]c(SCC(=O)NC4CCCCC4)nc32)cc1,3077,-0.3,1.0,5.7,0.9,13.4
CCN(CC)CC(C)CNC(=O)CN1C(=O)CSc2ccc(S(=O)(=O)N3CCOCC3)cc21 (configuration not stated),2198,-0.1,-2.5,8.3,-4.0,0.3
COCCN1C(=O)N[C@@H](c2cccs2)C(C(C)=O)=C1C,3751,0.3,-4.9,6.2,0.3,6.2
O=C(O)CSc1nnc(Cn2c(=O)sc3ccccc32)n1-c1cccc(Cl)c1,20449*,7.1,-8.4,7.0,0.2,0.0
CSC1=C(C#N)C(c2ccc(Cl)cc2)C2=C(CC(C)(C)CC2=O)N1 (configuration not stated),23927*,-2.0,-6.4,-3.1,-1.1,-1.9
CCOC(=O)c1cnn(-c2cc(C)nc3c(-c4ccccc4)c(C)nn23)c1N,2697,-0.2,-0.7,6.0,11.1,-1.5
COc1ccccc1C(=O)NNC(=O)c1ccc(NS(=O)(=O)c2cccs2)cc1,6757,-4.6,-0.5,-7.1,-1.0,8.0
CCc1nc(C)ccc1OCC(=O)NCCCN(C)C,22619*,-1.8,-0.8,-1.9,1.5,10.9
COc1ccc(NC(=O)C2CC(=O)N(c3ccccc3Cl)C2)c(OC)c1 (configuration not stated),4489,-1.1,0.6,1.8,3.2,2.3
CCc1ccc(Nc2nc(C)cc(C)n2)cc1,4099,-11.0,6.3,?,-1.1,1.5
Cc1cc(C(=O)Nc2cccc(C(=O)O)c2)c(C)o1,22853*,?,0.3,2.7,-0.9,1.4
Cn1c(=O)c2cc(NC(=O)Nc3ccccc3)ccc2n1Cc1ccccc1,3718,0.4,-3.5,5.7,142.0*,3.6
COc1ccc(/C=N/Nc2nc(=O)[nH]nc2C)cc1OC,.,.,.,.,3.0,47.7*
COc1ccccc1OCc1nnc(SCC(=O)c2cc(Cl)ccc2OC)o1,21782*,?,0.6,3.1,-0.2,-2.4
C=CCN1C(=O)/C(=C\C=C2\N(C)c3ccccc3C2(C)C)SC1=S,4733,41.0*,22.9,9.8,2.2,-2.8
FC(F)(F)c1cc(-c2ccco2)nc(-n2nc(C(F)(F)F)cc2C2CC2)n1,20606*,5.9,-4.9,5.8,2.8,5.5
CC(C)NC(=O)c1ccc2c(c1)N(CC(=O)N1CCOCC1)C(=O)C(C)(C)O2,22372*,0.2,0.4,1.9,0.0,2.9
Cc1ccc(S(=O)(=O)N2CCOCC2)c2nsnc12,17116*,-1.5,-5.6,-3.2,1.2,18.4
